# From the supplement of paper PMC10849652
# The full data set covers some 7,900 targets. This sample favours those with a hit. About 0.6% of all pairs of compound and target were hits. Unmarked numbers belong to inactive results.
# Tests used:
# Test in all cases: log2 fold change, soluble protein after heating vs DMSO (PISA); higher = thermal stabilisation; K562 cells, 10 uM, 30 min; active = over 0.2 and 3.5 SD of the protein, either way, in both replicates (recomputed)
# [1] = compound: NC(=O)Nc1cc(-c2cccc(F)c2)sc1C(=O)N[C@H]1CCCNC1
# In short: (§1)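 Thermal stability values are relative to control samples and come from duplicates. They are expressed as log2 fold changes. For measurement, K562 cells (2×10^6 cells/mL) received 10 μM compound for 30 min, and aliquots were heated for 3 min over 48°C-58°C, pooled, and extracted at 4°C in PBS with 0.5% NP-40. Soluble protein, the supernatant after 21,000xg for 90 min, was quantified by TMTpro 16plex LC-MS/MS with equalised channel sums.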
# [2] = compound: NC(=O)c1cnc(N[C@@H]2CCCC[C@@H]2N)nc1Nc1cccc(-n2nccn2)c1
# In short: as §1
# [3] = compound: NC1(c2ccc(-c3nc4ccn5c(=O)[nH]nc5c4cc3-c3ccccc3)cc2)CCC1
# In short: as §1
# [4] = compound: NCC(=O)Nc1ccc(-n2nc(C(F)(F)F)cc2-c2ccc3c(ccc4ccccc43)c2)cc1
# In short: as §1
# entinostat = compound: Nc1ccccc1NC(=O)c1ccc(CNC(=O)OCc2cccnc2)cc1 [entinostat]
# In short: as §1
# vorinostat = compound: O=C(CCCCCCC(=O)Nc1ccccc1)NO [vorinostat]
# In short: as §1
# citarinostat = compound: O=C(CCCCCCNC(=O)c1cnc(N(c2ccccc2)c2ccccc2Cl)nc1)NO [citarinostat]
# In short: as §1
# silmitasertib = compound: O=C(O)c1ccc2c(c1)nc(Nc1cccc(Cl)c1)c1ccncc12 [silmitasertib]
# In short: as §1
# [5] = compound: O=C1NC(=O)C(c2cnc3ccccn23)=C1c1cn2c3c(cc(F)cc13)CN(C(=O)N1CCCCC1)CC2
# In short: as §1
# [6] = compound: c1cc(OCCN2CCCCC2)cc(-c2n[nH]c3ccc(-c4nnc[nH]4)cc23)c1
# In short: as §1
# entospletinib = compound: c1cn2cc(-c3ccc4cn[nH]c4c3)nc(Nc3ccc(N4CCOCC4)cc3)c2n1 [entospletinib]
# In short: as §1
# Chain of UniProt P15291 (P15291 whole entry, looked up): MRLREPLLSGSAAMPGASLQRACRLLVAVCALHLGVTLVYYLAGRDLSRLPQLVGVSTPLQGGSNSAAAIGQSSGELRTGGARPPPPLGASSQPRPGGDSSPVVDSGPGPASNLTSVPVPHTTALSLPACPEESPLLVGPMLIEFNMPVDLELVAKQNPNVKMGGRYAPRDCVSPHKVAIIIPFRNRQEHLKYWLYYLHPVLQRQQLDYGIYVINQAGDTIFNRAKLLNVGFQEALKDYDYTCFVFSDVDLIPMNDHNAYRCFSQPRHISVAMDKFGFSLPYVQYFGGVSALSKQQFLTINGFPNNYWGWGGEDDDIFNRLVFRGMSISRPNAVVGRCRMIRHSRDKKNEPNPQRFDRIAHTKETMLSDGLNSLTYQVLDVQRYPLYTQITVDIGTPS
# Chain of UniProt Q9UEY8 (Q9UEY8 whole entry, looked up): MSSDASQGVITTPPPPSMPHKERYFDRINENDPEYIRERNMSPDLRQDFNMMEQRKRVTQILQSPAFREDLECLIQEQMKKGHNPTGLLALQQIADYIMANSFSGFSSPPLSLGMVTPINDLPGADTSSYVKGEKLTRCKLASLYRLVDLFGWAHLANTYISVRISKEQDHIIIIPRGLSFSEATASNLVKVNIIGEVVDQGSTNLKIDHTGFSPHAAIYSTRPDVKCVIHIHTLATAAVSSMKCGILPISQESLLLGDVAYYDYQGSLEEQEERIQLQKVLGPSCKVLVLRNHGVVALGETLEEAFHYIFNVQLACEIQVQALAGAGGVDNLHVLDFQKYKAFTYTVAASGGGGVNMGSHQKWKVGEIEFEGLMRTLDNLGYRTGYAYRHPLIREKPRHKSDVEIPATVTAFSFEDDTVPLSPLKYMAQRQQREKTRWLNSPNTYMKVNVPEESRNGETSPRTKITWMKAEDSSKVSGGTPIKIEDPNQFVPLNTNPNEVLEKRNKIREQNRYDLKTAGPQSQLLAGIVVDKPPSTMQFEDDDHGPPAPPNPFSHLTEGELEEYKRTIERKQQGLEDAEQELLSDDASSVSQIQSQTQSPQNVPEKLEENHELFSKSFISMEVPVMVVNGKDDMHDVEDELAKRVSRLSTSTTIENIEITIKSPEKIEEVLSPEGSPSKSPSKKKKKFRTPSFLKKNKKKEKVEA
# Chain of UniProt Q9NYF8 (Q9NYF8 whole entry, looked up): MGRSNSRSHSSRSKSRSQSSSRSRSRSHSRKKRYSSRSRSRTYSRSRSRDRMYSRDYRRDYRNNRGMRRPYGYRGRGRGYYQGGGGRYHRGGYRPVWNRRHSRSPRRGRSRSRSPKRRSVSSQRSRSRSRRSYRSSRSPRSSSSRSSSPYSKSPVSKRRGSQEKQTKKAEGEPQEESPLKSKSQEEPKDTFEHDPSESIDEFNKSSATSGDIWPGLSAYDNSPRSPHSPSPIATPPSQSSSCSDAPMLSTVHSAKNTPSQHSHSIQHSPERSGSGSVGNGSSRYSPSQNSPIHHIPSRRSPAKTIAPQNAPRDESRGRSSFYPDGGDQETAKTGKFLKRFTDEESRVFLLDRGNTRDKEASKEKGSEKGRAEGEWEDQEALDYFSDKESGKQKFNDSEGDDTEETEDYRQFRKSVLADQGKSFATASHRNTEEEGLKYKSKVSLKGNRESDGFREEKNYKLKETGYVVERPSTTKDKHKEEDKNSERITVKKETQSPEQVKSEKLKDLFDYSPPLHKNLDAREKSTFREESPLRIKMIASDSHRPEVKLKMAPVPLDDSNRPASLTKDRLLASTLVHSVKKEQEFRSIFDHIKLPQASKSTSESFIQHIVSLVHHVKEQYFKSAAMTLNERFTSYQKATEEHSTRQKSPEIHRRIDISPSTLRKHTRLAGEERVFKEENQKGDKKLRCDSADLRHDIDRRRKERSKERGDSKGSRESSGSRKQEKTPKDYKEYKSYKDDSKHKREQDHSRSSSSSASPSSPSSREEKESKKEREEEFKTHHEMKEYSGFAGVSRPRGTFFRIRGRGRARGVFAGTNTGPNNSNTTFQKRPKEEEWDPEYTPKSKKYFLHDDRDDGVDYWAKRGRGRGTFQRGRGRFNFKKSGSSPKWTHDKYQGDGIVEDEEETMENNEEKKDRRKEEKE
# Chain of UniProt Q10589 (Q10589 whole entry, looked up): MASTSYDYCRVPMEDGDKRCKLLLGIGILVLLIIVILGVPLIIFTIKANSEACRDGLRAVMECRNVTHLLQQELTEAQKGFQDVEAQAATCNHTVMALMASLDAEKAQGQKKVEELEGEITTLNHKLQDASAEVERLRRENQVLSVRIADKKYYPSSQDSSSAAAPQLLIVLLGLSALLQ
# Chain of UniProt Q8IUR7 (Q8IUR7 whole entry, looked up): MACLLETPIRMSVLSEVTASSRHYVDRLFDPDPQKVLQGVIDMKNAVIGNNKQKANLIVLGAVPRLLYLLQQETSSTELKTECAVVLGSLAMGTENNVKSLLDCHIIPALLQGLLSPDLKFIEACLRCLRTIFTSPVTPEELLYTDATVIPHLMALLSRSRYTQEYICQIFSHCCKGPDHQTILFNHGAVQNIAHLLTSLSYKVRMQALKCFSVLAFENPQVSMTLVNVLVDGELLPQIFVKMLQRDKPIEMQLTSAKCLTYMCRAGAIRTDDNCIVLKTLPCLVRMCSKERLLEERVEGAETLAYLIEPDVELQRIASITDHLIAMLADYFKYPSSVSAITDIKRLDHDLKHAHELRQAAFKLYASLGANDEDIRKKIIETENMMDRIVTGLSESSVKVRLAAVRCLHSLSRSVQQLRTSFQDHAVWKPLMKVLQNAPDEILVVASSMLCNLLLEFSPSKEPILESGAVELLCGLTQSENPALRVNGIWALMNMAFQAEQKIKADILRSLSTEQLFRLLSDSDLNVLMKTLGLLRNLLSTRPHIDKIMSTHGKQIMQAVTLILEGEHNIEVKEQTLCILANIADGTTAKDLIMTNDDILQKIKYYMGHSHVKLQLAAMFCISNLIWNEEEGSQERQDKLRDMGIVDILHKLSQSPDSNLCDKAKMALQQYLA
# Chain of UniProt P35612 (P35612 whole entry, looked up): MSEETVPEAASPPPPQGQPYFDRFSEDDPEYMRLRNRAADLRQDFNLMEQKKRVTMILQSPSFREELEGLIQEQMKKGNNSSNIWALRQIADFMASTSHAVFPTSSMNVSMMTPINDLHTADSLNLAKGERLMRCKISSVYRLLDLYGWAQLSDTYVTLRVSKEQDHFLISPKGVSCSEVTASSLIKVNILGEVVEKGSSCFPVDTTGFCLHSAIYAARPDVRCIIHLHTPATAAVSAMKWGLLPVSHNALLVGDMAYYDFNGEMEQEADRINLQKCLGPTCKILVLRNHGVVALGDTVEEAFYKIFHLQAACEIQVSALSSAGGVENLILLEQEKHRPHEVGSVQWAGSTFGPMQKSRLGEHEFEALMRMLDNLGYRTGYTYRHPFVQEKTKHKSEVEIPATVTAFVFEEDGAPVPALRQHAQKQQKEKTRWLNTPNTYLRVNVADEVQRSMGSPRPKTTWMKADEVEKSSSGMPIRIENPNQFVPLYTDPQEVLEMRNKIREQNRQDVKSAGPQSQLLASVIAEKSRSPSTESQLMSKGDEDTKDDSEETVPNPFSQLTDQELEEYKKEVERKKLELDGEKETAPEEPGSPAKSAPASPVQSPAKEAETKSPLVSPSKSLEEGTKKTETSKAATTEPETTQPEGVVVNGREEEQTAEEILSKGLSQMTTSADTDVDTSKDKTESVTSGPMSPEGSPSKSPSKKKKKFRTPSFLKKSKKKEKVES
# Chain of UniProt Q562R1 (Q562R1 whole entry, looked up): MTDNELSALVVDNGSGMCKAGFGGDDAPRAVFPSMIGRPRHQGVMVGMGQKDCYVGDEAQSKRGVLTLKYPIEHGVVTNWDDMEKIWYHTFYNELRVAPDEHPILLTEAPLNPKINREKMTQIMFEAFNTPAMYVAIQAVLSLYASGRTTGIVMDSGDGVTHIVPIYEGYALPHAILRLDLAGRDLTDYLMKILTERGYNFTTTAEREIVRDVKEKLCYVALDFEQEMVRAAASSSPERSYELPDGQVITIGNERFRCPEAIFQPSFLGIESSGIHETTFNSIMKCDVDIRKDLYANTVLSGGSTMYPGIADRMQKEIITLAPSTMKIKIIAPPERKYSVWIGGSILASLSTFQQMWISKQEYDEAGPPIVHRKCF
# Chain of UniProt Q5JTZ9 (Q5JTZ9 whole entry, looked up): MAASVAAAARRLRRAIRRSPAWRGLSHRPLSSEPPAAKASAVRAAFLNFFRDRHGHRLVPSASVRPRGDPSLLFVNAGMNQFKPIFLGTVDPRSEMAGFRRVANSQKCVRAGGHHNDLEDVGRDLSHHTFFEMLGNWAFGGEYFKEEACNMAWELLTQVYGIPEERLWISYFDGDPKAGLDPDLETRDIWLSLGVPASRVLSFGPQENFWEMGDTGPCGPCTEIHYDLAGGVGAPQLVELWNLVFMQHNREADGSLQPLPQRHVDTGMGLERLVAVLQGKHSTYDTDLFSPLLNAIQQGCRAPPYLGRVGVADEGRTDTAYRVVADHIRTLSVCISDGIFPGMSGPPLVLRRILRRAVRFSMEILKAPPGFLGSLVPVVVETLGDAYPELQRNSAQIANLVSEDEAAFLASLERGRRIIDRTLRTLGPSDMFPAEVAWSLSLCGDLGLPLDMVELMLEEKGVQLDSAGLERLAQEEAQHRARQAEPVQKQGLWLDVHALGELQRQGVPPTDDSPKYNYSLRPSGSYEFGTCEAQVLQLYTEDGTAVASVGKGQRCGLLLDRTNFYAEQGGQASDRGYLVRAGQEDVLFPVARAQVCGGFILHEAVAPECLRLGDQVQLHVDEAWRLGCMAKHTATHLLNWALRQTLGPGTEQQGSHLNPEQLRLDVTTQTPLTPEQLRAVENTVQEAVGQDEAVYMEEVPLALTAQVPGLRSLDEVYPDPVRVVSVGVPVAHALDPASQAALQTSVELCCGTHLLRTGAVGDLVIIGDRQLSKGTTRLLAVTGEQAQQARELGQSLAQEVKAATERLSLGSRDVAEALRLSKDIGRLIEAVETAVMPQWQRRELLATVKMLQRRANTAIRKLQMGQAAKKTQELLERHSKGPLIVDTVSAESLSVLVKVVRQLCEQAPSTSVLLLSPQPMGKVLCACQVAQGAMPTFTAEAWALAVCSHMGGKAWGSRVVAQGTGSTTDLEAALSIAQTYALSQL
Target,log2 fold change [1],log2 fold change [2],log2 fold change [3],log2 fold change [4],log2 fold change (entinostat),log2 fold change (vorinostat),log2 fold change (citarinostat),log2 fold change (silmitasertib),log2 fold change [5],log2 fold change [6],log2 fold change (entospletinib)
ADD2 (UniProt P35612),0.048,0.039,0.036,0.024,-0.038,0.023,0.024,-0.054,-0.092,0.013,-0.008
ACSL3 (UniProt O95573),0.009,-0.041,-0.095,-0.042,0.047,0.049,0.047,0.074,-0.045,0.028,-0.06
ACTBL2 (UniProt Q562R1),-0.205,0.038,1.54 (active),0.239,0.103,0.024,-0.585,-0.129,-0.051,-0.1,0.103
ARMC8 (UniProt Q8IUR7),-0.044,0.017,-0.087,0.002,-0.031,-0.031,0.057,0.058,0.026,-0.028,-0.011
ABCC5 (UniProt O15440),0.016,0.088,-0.038,-0.005,-0.017,0.001,0.114,0.008,-0.082,0.12,0.028
AK6 (UniProt Q9Y3D8),-0.034,-0.072,-0.043,-0.138,0.145,0.074,0.103,0.058,-0.051,-0.009,-0.048
BRIX1 (UniProt Q8TDN6),0.056,-0.025,0.171,0.132,-0.008,0.059,-0.05,0.191,0.401,-0.437,0.029
AARS2 (UniProt Q5JTZ9),-0.029,-0.018,-0.212,-0.086,0.045,0.015,0.037,-0.051,-0.026,0.06,-0.082
BCLAF1 (UniProt Q9NYF8),0.01,0.006,0.003,0.064,0.047,0.109,0.07,-0.361,0.128,-0.31,0.075
BST2 (UniProt Q10589),0.031,0.02,0.003,0.132,0.03,-0.026,-0.058,0.009,0.112,-0.092,-0.009
ADD3 isoform 2 (UniProt Q9UEY8),0.03,0.059,-0.009,-0.002,-0.018,-0.119,0.08,-0.002,0.019,-0.02,-0.066
AGPAT5 (UniProt Q9NUQ2),-0.044,0.016,-0.029,-0.047,-0.027,-0.002,0.045,-0.001,-0.076,-0.027,0.114
B4GALT1 (UniProt P15291),0.053,0.114,-0.279,0.199,-0.01,-0.01,0,0,-0.039,-0.027,0.039
BRD4 (UniProt O60885),-0.031,-0.096,-0.112,-0.119,-0.097,-0.463 (active),-0.123,0.024,-0.129,0.028,0.065
